Assay outcomes: PubChem BioAssay, National Center for Advancing Translational Sciences (NCATS)
DRD3 antagonist: blocks the human D3 dopamine receptor; P35462; D3R cells, DiscoveRx beta-arrestin luminescence, antagonist mode; hits give low values; max response, negative = inhibition, %; actives 2.5% (n = 360,000); AID 652054; in the data active means max response below about -50%; inconclusive means no clear call, values can overlap the other calls; further: on the % scale 0 is the no-effect control and ±100 the full control effect
Target sequence (P35462 whole entry, looked up): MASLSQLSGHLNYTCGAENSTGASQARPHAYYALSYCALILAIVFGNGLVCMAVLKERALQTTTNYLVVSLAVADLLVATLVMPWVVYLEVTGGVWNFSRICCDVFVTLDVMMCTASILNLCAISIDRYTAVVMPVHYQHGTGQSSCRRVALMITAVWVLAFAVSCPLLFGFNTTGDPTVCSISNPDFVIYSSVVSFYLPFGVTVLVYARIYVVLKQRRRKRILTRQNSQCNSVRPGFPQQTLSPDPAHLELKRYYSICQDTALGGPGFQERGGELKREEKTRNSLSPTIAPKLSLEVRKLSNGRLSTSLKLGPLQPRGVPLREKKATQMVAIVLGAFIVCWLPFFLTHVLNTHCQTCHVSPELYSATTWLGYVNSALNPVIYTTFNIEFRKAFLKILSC
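Cells expressing the human receptor were seeded at 1500 cells/well, incubated overnight at 37 degrees C in 5% CO2, then exposed to library compounds with dopamine controls for 90 minutes at 37 degrees C before luminescent detection.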
KB-V1 MDR tox: KB-V1 MDR subline cytotoxicity | KB-V1 MDR cells viability, CellTiter-Glo, 72 h | Potency, µM (highest dose often 46.1 µM), actives largely listed as cytotoxic | actives 3.4% (n = 400,000) | AID 1347076; further: potency means the concentration at half of the fitted maximal effect; on the % scale 0 is the no-effect control and ±100 the full control effect; nearly all actives have a fitted effect of over 60% in size
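KB-V1 cells (P-gp-expressing MDR subline of KB-3-1) in phenol-red-free DMEM with 10% FBS were exposed to library compounds over a concentration series for 72 h at 37 degrees C. Viability read by CellTiter-Glo luminescence; concentration-effect curves fitted after normalization.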
SW480 rerep: DNA re-replication induction in SW480 cells | Potency, µM (series often up to 46.1 µM), without a hit: top-dose re-replication activation, most hits filed as activators | SW480 DNA re-replication, Hoechst DNA content imaging, 48 h | AID 624297 | actives 1.8% (n = 340,000); further: potency means the concentration at half of the fitted maximal effect; % of control where 0% means no effect; nearly all actives have a fitted effect of over 55% in size
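Per well, 250 cells were exposed to pinned compound for 48 hr. Nuclear DNA was visualised with Hoechst (40 min, 37 C) and total object intensity recorded by fluorescence scanning.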
MCF10A rerep: inducers of DNA re-replication in MCF 10A breast cells. MCF 10A DNA re-replication, Hoechst nuclear intensity, 48 h. Potency, µM (top dose mostly 46.1 µM), without a hit: at the top dose activity, positive = re-replication, hits mostly activators. actives 2.9% (n = 350,000); further: potency means the concentration at half of the fitted maximal effect; % of control where 0% means no effect; nearly all actives have a fitted effect of over 50% in size
KB-3-1 tox: kills parental KB-3-1 adenocarcinoma cells | KB-3-1 viability, CellTiter-Glo ATP luminescence, 72 h | actives 1.4% (n = 400,000) | Potency, µM (doses to about 46.1 µM), hits mostly cytotoxic; further: potency means the concentration at half of the fitted maximal effect; on the % scale 0 is the no-effect control and ±100 the full control effect; nearly all actives have a fitted effect of over 60% in size
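Parental KB-3-1 adenocarcinoma cells in phenol-red-free DMEM with 10% FBS were pin-treated with compounds at several concentrations, incubated 72 h at 37 °C, and viability read by CellTiter-Glo luminescence; concentration-effect curves were fitted after normalization.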
D3 ag: agonists of human D3 dopamine receptor; P35462; D3R DiscoveRx beta-arrestin cells, luminescence, 90 min; max activation, %; actives 0.58% (n = 410,000); in the data active means max activation above about 30%; further: 0% is about no effect
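Agonist mode: compounds and dopamine controls were applied to plated cells for 90 min at 37 degrees C after an overnight attachment at 1500 cells/well. Luminescent read-out followed 30 - 60 minutes at room temperature with DiscoveRx detection reagent.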
Active calls of the source: *; i = inactive; ? = inconclusive; nt = not tested or not shown; ! = not confirmed by another sample; [ ] = remark or other dose. An excerpt weighted towards active compounds, which were near 8.9% of everything screened. Unless noted, the call rests on the fitted dose curve; in most records, active means well fitted curve in the direction sought with a large enough effect; inconclusive means small, poorly fitted or top-dose-only effect, or another doubt; inactive means no such curve, though single readings can be large; an effect the other way counts as inactive or inconclusive.

SMILES	DRD3 antagonist	KB-V1 MDR tox	SW480 rerep	MCF10A rerep	KB-3-1 tox	D3 ag
COc1ccc(N2CCN(C(=O)c3csc4ccccc34)CC2)cc1	5	21µM*	1%	9%	i	-7
O=C(Nc1ccc2oc(-c3ccccc3)nc2c1)c1ccc2c(c1)OCCO2	44	8.2µM*	?	21µM*	?	13
CCC1CCc2sc(C(=O)O)cc2C1 (configuration not stated)	24	i	0%	0%	i	0
CC(C)OCCCNC(=O)c1ccc(Br)cc1	21	i	-8%	-2%	i	2
CN=CC1=C(O)c2ccccc2C1=O	11	i	28%	13µM*	i	0
CCOC(=O)c1c(NC(=O)/C=C/c2ccc(C)cc2)sc2c1CCCC2	nt	i	nt	nt	i	6
COc1ccc(N=Cc2nc(-c3ccco3)oc2O)cc1	-52*	i	-4%	9%	i	-21
COc1ccccc1NC(=O)c1ccc(-n2cncn2)nc1	6	?	1%	-1%	i	31*
Fc1ccc(/C=C2\CCCC3=C2Nc2ncnn2C3c2ccc(F)cc2)cc1 (configuration not stated)	-18	?	23µM*	5.8µM*	21µM*	-7
c1ccc(Cn2c(-c3cncs3)nc3ccccc32)cc1	-4	i	4%	20%	i	-15
Cc1ccc(C(=O)Oc2ccc(Cl)c3cccnc23)cc1[N+](=O)[O-]	-126*	i	?	?	?	-29
CC1Nc2ncnc(N3CCc4ccccc4C3)c2N(Cc2ccc(Br)cc2)C1=O (configuration not stated)	-55*!	?	?	?	?	-17
CN1CCc2c(sc3c2C(=O)NC(c2cn(Cc4ccccc4)c4ccccc24)N3)C1 (configuration not stated)	-75*	15µM*	?	?	9.2µM*	-11
CCC(C)(C)n1nnnc1C(c1ccc(C)cc1)N1CCCC1 (configuration not stated)	2	?	23µM*	?	i	15
O=C(CSc1ccccc1C(=O)NCc1ccccc1)NC1CCCCCCC1	11	3.3µM*	11%	23%	i	1
COc1ccc(-n2nnnc2-c2cnc3cc4c(cc3c2C)OCO4)cc1	-25	9.2µM*	9%	3%	i	2
CCc1nc(CNC(=O)C2CCC(=O)N(Cc3ccccc3F)C2)no1 (configuration not stated)	6	i	-11%	1%	i	7
Cc1cccc2c1N(CCCOc1ccc(C(C)(C)C)cc1)C(=O)C2=O	-22	i	2%	?	i	-8
Cc1ccc(OCCCC(=O)Nc2ccc3c(c2)OCO3)cc1	-52*	i	-1%	-6%	i	7
Cc1ccc(C2=C(O)C(=O)C(c3ccc(C)cc3)=C(O)C2=O)cc1	-1	15µM*	17%	?	?	1
O=C(CSc1nnnn1Cc1ccccc1)c1ccc(F)cc1	5	i	-1%	?	i	5
COc1ccc(C(=O)Nc2cc(C(=O)c3ccccc3)c(C)oc2=O)cc1	-62*	i	?	?	i	-8
Cc1ccc(C)c(N2CCN(C(=O)CSCc3ccccc3Cl)CC2)c1	nt	nt	nt	nt	nt	4
O=C(NCc1ccccc1Cl)C1CCN(S(=O)(=O)c2ccc3c(c2)CCCN3C(=O)C2CCC2)CC1	nt	?	nt	nt	i	6
Cc1cccc(C)c1NC(=O)Cn1c(=O)cc(C)c2c(C)nn(-c3cccc(Cl)c3C)c21	nt	i	nt	nt	i	-3
SMILES	DRD3 antagonist	KB-V1 MDR tox	SW480 rerep	MCF10A rerep	KB-3-1 tox	D3 ag
Nc1c(-c2nc(-c3cccs3)no2)nnn1-c1cccc(F)c1	nt	?	nt	nt	i	-5
Cc1ccc(-c2noc(CN(C(=O)C(c3ccccc3)c3ccccc3)C(C)C)n2)cc1	9	8.2µM*	?	10%	?	0
S=C(NCc1ccco1)N1CCN(c2cccc(Cl)c2)CC1	3	i	-9%	-1%	i	5
O=C(Nc1ccc(F)cc1)C(c1ccccc1)N1CCN(c2cccc(C(F)(F)F)n2)CC1 (configuration not stated)	-28	i	nt	nt	i	-13
COc1cccc(C(=O)c2cn(CC(=O)NCCc3ccccc3)c3nc(C)ccc3c2=O)c1	nt	i	nt	nt	i	18
Cc1nn2c(C)c(C(=O)NCc3ccco3)cnc2c1-c1ccccc1	nt	i	nt	nt	i	-3
O=C(CCCCCn1c(=S)[nH]c2cc3c(cc2c1=O)OCO3)N1CCN(c2ccccc2)CC1	4	i	-11%	?	i	-15
CC(C)n1c(SCC(=O)Nc2nc3ccccc3s2)nc2c1c(=O)n(C)c(=O)n2C	8	i	?	?	i	2
COc1ccc(C(=O)/C=C/c2ccc(C)cc2)c(OC(=O)c2ccc([N+](=O)[O-])cc2)c1	9	i	-4%[9.22 µM]	?	?	-1
O=C(Nc1nn(Cc2ccc(Cl)cc2)cc1Br)c1ccc(COc2ccccc2Cl)o1	16	16µM*	-9%	-1%	?	-4
COc1ccc(CN(C)C(=O)c2cccc(NC(=O)CC3SC(N4CCCCC4)=NC3=O)c2)c(OC)c1 (configuration not stated)	34	i	6.5µM*	?	16µM*	12
CCCCc1c(-c2ccccc2OC)ncn1Cc1ccc(-c2ccccc2)cc1	?	10µM*	nt	nt	?	-2
Cc1ccc2nc(N/N=C/c3ccco3)cc(C)c2c1	-25	?	?	16µM*	i	-26
Cc1ccc(-c2nc(S(=O)(=O)c3ccc(Cl)cc3)c(N3CCCCC3)o2)cc1	nt	?	nt	nt	i	-18
CCN(CC)S(=O)(=O)c1nnc(NC(=O)COc2ccccc2F)s1	nt	nt	nt	nt	nt	-3
COc1ccc(CN(C(=O)CSc2nnc(-c3ccccc3C)o2)c2ccc(F)cc2)cc1	-17	i	?	14%	i	6
COc1cc2oc(=O)c(CC(=O)N3CCCCC3)c(C)c2cc1OC	nt	i	nt	nt	i	-12
Cc1cc(C(=O)CN2C(=O)NC3(CCCCC3C)C2=O)c(C)n1Cc1cccs1 (configuration not stated)	-16	23µM*	1%	15%	i	-22
